Reference: PubChem BioAssay
For part of these data: Results with a measured potency or affinity are listed apart. The source made the active and inactive calls.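 Rule for the calls, unless noted: active = primary screen hit whose fluorescence ratio, in both repeats, exceeds the weak agonist control mean by 3 SD; inactive = the rest.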

Key:
[1] = test system: TRPC4 beta (transient receptor potential cation channel C4), mouse; test: TRPC4 cation channel opening, retest – cell-based, Fluo4 calcium, HEK293 TRPC4beta/mu-opioid, duplicates, 10 µM, confirmation (AID 2426;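 active = fluorescence ratio normalized to control raised more than 50% in primary screen plus both repeat runs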); conditions: Fluo4 calcium fluorescence, at 10 µM; active compounds read high
[2] = test system: transient receptor potential cation channel C4 beta (TRPC4), mouse; test: TRPC4 cation channel opening, second retest – cell-based, second round, Fluo4, HEK293 TRPC4beta/mu-opioid, 1 µM, confirmation (AID 2461;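 active = primary screen active and over 50% activation in each of two duplicate runs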); conditions: Fluo4 calcium fluorescence, at 1 µM; active compounds read high
[3] = test system: TRPC4 (transient receptor potential cation channel C4 beta), mouse; test: potentiation of DAMGO EC20 TRPC4 response – cell-based, second round, Fluo-4, HEK293 TRPC4beta/mu-opioid, 1 µM, confirmation (AID 2554); conditions: DAMGO EC20, Fluo-4 calcium flux, at 1 µM; active compounds read high
[4] = test system: TRPC4 beta (transient receptor potential cation channel C4), mouse; test: potentiation of DAMGO EC20 TRPC4 response – cell-based, Fluo-4, HEK293 TRPC4beta/mu-opioid, confirmation (AID 2555;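 active = primary screen hit whose calcium fluorescence ratio, in both repeats, exceeds the weak agonist control mean by 3 SD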); conditions: DAMGO EC20, Fluo-4 calcium flux, at 10 µM; active compounds read high
[5] = target: Short transient receptor potential channel 4 (Mus musculus) (UniProt Q9QUQ5); test: blockers of DAMGO-evoked TRPC4 calcium flux – cell-based, Fluo4, HEK293 TRPC4beta/mu-opioid, confirmation (AID 2636;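 active = calcium signal cut by more than 3 SD below the full-agonist control yet still positive, in both repeats and the earlier primary screen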); conditions: at 10 µM; active compounds read high
Sequence of Short transient receptor potential channel 4 (Mus musculus) (Q9QUQ5 whole entry, looked up): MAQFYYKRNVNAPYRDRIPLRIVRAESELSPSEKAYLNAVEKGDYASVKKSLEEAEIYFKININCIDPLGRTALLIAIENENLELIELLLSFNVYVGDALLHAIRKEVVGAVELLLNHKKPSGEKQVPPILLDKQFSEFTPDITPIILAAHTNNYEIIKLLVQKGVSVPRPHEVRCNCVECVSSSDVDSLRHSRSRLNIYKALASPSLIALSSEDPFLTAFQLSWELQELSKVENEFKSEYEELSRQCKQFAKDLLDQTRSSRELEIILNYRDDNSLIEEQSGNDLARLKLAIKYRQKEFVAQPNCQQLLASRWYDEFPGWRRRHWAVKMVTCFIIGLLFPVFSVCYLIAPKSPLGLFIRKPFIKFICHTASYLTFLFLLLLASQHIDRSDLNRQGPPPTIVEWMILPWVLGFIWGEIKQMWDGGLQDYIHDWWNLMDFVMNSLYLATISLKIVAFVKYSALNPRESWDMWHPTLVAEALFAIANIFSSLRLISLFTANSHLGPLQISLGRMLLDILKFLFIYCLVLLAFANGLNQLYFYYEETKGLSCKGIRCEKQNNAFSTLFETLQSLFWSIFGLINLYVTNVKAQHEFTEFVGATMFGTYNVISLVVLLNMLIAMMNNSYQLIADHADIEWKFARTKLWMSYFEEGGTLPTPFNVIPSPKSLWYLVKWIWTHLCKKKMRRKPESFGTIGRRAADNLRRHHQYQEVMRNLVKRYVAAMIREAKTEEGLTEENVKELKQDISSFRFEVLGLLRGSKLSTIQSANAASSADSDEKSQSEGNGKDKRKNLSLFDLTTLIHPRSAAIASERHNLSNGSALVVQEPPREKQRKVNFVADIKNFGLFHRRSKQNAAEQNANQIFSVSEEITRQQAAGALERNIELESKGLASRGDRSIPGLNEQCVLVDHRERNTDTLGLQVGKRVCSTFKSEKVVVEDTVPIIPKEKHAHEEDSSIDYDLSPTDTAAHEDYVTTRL

[6] = target: Short transient receptor potential channel 4 (Mus musculus) (UniProt Q9QUQ5); test: blockers of DAMGO-evoked TRPC4 calcium flux – cell-based, second round, Fluo4, HEK293 TRPC4beta/mu-opioid, 1 µM, confirmation (AID 2637;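 active = calcium signal ratio cut to more than 3 SD under the fully stimulated control mean yet still positive, in both repeats and the primary screen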;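 for inhibition: percent of integrated ratio relative to wells lacking test compound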); conditions: at 1 µM; active compounds read high
[7] = target: Short transient receptor potential channel 4 (Mus musculus) (UniProt Q9QUQ5); test: calcium entry via TRPC4 opening agents – cell-based, HEK293 TRPC4/mu-opioid, Fluo-4 calcium, dose response (AID 434937;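 active = primary screen activator hit with a dose response curve and TRPC4 channel activation at any tested dose; inactive = no activation, no dose response, or not a primary hit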)
[8] = target: Short transient receptor potential channel 4 (Mus musculus) (UniProt Q9QUQ5); test: potentiation of DAMGO-evoked TRPC4 calcium signal – cell-based, HEK293 TRPC4/mu-opioid, Fluo-4 calcium, EC20 DAMGO, dose response (AID 434941;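 active = earlier screen potentiator hit that boosts the TRPC4 ion channel at some dose, with a dose response; inactive = no potentiation, no dose response, or not a prior hit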;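 note: calcium entry triggered by an EC20 dose of DAMGO at the co-expressed mu-opioid receptor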)
[9] = target: Short transient receptor potential channel 6 (Mus musculus) (UniProt Q61143); test: TRPC6 blockade by TRPC4 inhibitor hits – cell-based, HEK293, membrane potential dye, duplicate, selectivity assay for TRPC4 inhibitor project, confirmation (AID 434948;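 active = active in primary screen and both duplicates, each dropping signal beyond three positive-control SD with fluorescence still positive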); conditions: HEK293 TRPC6, membrane potential dye fluorescence, at 10 µM, stimulated with maximal-effect acetylcholine; active compounds read high
Sequence of Short transient receptor potential channel 6 (Mus musculus) (Q61143 whole entry, looked up): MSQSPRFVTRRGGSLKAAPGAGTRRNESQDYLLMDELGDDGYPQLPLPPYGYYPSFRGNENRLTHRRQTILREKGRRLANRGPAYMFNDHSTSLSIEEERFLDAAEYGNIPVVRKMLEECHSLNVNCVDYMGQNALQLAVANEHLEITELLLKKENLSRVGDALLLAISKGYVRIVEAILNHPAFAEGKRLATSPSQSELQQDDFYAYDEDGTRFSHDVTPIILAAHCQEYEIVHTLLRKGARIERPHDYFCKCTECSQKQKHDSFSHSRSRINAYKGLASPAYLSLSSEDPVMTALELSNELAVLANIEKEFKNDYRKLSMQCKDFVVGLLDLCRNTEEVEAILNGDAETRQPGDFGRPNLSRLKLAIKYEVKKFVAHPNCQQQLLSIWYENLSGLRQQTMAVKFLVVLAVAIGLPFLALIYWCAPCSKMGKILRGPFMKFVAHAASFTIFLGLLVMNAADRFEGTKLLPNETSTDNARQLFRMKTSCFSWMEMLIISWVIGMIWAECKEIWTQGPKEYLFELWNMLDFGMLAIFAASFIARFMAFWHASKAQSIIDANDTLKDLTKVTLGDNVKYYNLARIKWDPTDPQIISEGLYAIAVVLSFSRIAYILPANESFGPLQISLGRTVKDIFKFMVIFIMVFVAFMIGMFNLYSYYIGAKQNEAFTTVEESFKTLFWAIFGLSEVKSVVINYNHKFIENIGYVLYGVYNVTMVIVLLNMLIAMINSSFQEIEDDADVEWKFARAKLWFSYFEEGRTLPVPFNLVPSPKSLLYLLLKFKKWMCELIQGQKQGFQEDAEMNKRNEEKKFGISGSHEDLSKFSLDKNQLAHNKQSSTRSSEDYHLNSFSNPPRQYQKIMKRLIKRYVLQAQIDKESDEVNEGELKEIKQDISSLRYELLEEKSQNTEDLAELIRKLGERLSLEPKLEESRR

[10] = target: Short transient receptor potential channel 6 (Mus musculus) (UniProt Q61143); test: TRPC6 opening by TRPC4 activator hits – cell-based, HEK293, membrane potential dye, duplicate, selectivity assay for TRPC4 activator project, confirmation (AID 434950;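 active = membrane potential signal rise above negative control mean plus 3 SD in both duplicates, also active in the earlier TRPC4 screen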); conditions: HEK293 TRPC6, membrane potential fluorescence, at 10 µM; activation: active compounds read high; outcome: activation
[11] = target: Short transient receptor potential channel 6 (Mus musculus) (UniProt Q61143); test: positive modulators of mouse TRPC6 channel – HEK293 cells, membrane potential dye, duplicate, selectivity assay for TRPC4 potentiator project, confirmation (AID 434952;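 active = compound raising the membrane signal above positive-control mean plus 3 SD in both repeats, and a primary screen hit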); conditions: HEK293 TRPC6, membrane potential dye fluorescence, at 10 µM, maximal acetylcholine added after compound; active compounds read high
[12] = target: Short transient receptor potential channel 4 (Mus musculus) (UniProt Q9QUQ5); test: calcium flux activators in TRPC4/5HT1a cells, counter-screen for TRPC4 activator project, cell-based, second counter screen, HEK293 TRPC4/5HT1a, Fluo-4 (AID 434977;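 active = calcium signal rise above buffer-control mean plus 5 SD in both duplicates, and also a hit in the primary screen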); conditions: Fluo-4 calcium flux, at 10 µM; active compounds read high
[13] = serotonin-gated TRPC4 signal block – cell-based, second counter screen, HEK293 TRPC4/5HT1a, Fluo-4, counter-screen for TRPC4 inhibitor project, confirmation (AID 434978;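 active = primary screen active whose calcium signal fell more than 3 SD beyond the full-serotonin control mean in both duplicate plates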;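 for outcome: serotonin given first at submaximal then at maximal dose after compound preincubation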); conditions: Fluo-4 calcium flux, at 10 µM, serotonin added to trigger calcium flux; active compounds read high
[14] = test system: TRPC4 (mouse), co-expressed with 5HT1a in HEK293; test: enhancement of serotonin-evoked TRPC4 response – cell-based, second counter screen, HEK293 TRPC4/5HT1a, Fluo-4, counter-screen for TRPC4 potentiator project, confirmation (AID 434979;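 active = signal rise over 3 SD above mean of control wells given weak agonist, in both repeats and first screen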); conditions: Fluo-4 calcium flux, at 10 µM, serotonin added at its EC20 dose; active compounds read high
[15] = nonspecific calcium rise without TRPC4 – cell-based, HEK293 mu-opioid receptor line, counter-screen for TRPC4 activator project, confirmation (AID 449723;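 active = hit in primary screen, with calcium signal over 5 SD above buffer well mean in both duplicates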;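 note: counter screen cells carry the mu-opioid receptor alone and lack TRPC4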); conditions: HEK293 mu-opioid cells, Fluo-4 calcium fluorescence, at 10 µM; active compounds read high
[16] = nonspecific potentiation of DAMGO calcium response – cell-based, HEK293 mu-opioid receptor line, counter-screen for TRPC4 allosteric potentiator project, confirmation (AID 449724;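 active = calcium signal rise more than 3 SD above the low-dose agonist control mean, in both duplicate plates and the primary screen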); conditions: HEK293 mu-opioid receptor cells, Fluo-4 calcium flux, at 10 µM, compound added before EC20 DAMGO stimulus; active compounds read high

Row | SMILES | outcome [1] | outcome [2] | outcome [3] | outcome [4] | inhibition [5] | outcome [6] | outcome [7] | outcome [8] | outcome [9] | outcome [10] | outcome [11] | outcome [12] | inhibition [13] | outcome [14] | outcome [15] | outcome [16] | inhibition [6] | outcome [13] | inhibition [9]
1 | Cc1nn(C)c(C)c1Sc1ccc(Br)cc1 | inactive | inactive | inactive | inactive | 82% (active) | inactive | inactive | inactive | inactive | inactive | inactive | inactive | 24.8% (active) | inactive | inactive | inactive |  |  | 
2 | O=C(O)CN1C(c2ccccc2O)Nc2ccc(Br)cc2C1c1ccccc1 (stereo not given) | inactive | inactive | inactive | inactive | 96% (active) |  | inactive | inactive | inactive | inactive | inactive | inactive | 13.5% (active) | inactive | inactive | inactive | 45% (active) |  | 
3 | O=c1c2ccccc2[nH]c(=S)n1CCN1CCN(Cc2ccccc2)CC1 | inactive | inactive | inactive | inactive | 75% (active) |  | inactive | inactive | inactive | inactive | inactive | inactive |  | inactive | inactive | inactive | 44% (active) | inactive | 
4 | c1ccc(CN2CCN(Cc3c[nH]c4ccccc34)CC2)cc1 | inactive | inactive | inactive | inactive | 88% (active) | inactive | inactive | inactive | inactive | inactive | inactive | inactive | 31.6% (active) | inactive | inactive | inactive |  |  | 
5 | Fc1ccc(CN2CCC(Cc3ccccc3)CC2)cc1F | inactive | inactive | inactive | inactive | 89% (active) | inactive | inactive | inactive | inactive | inactive | inactive | inactive | 25.9% (active) | inactive | inactive | inactive |  |  | 
6 | CCCN(c1nc(C)cc(OC)n1)S(=O)(=O)c1ccccc1 | inactive | inactive | inactive | inactive | 59% (active) | inactive | inactive | inactive | inactive | inactive | inactive | inactive | 25.2% (active) | inactive | inactive | inactive |  |  | 
7 | c1ccc(CNc2c3ccccc3nc3ccccc23)cc1 | inactive | inactive | inactive | inactive | 95% (active) |  | inactive | inactive |  | inactive | inactive | inactive | 23.7% (active) | inactive | inactive | inactive | 60% (active) |  | 38% (active)
8 | OCC1(Cc2ccccc2)CCCN(Cc2cnn(-c3ccccc3)c2)C1 (stereo not given) | inactive | inactive | inactive | inactive | 91% (active) |  | inactive | inactive | inactive | inactive | inactive | inactive | 36.1% (active) | inactive | inactive | inactive | 42% (active) |  | 
9 | Cc1ccc(N(CC(=O)NC2CCCC2)C(=O)CNC(=O)c2cccs2)cc1F | inactive | inactive | inactive | inactive | 70% (active) | inactive | inactive | inactive | inactive | inactive | inactive | inactive |  | inactive | inactive | inactive |  | inactive | 
10 | S=C(Nc1ccccc1)Nc1cc(Cl)ccc1Oc1ccccc1 | inactive | inactive | inactive | inactive | 78% (active) | inactive | inactive | inactive | inactive | inactive | inactive | inactive | 40.2% (active) | inactive | inactive | inactive |  |  | 
11 | c1csc(-c2nc(NCC3CCCO3)c3ccccc3n2)c1 (stereo not given) | inactive | inactive | inactive | inactive | 79% (active) | inactive | inactive | inactive | inactive | inactive | inactive | inactive | 28% (active) | inactive | inactive | inactive |  |  | 
12 | Cc1nc(N2CCN(c3ccccn3)CC2)c2c(C)c(C(=O)N3CCN(c4ccccc4F)CC3)sc2n1 | inactive | inactive | inactive | inactive | 93% (active) | inactive | inactive | inactive | inactive | inactive | inactive | inactive |  | inactive | inactive | inactive |  | inactive | 
13 | O=C(c1ccc(Cl)c(Cl)c1)N(Cc1ccco1)c1ccc(O)cc1 | inactive | inactive | inactive | inactive | 94% (active) | inactive | inactive | inactive | inactive | inactive | inactive | inactive | 32% (active) | inactive | inactive | inactive |  |  | 
14 | CCN(CC)c1nc2ccccc2c(N)c1-c1ccccc1 | inactive | inactive | inactive | inactive | 89% (active) | inactive | inactive | inactive |  | inactive | inactive | inactive | 33.1% (active) | inactive | inactive | inactive |  |  | 37.5% (active)
15 | CCCNC(=O)c1nnsc1S(=O)c1ccc(Cl)cc1 (stereo not given) | inactive | inactive | inactive | inactive | 88% (active) |  | inactive | inactive | inactive | inactive | inactive | inactive | 20.3% (active) | inactive | inactive | inactive | 42% (active) |  | 
